This is a sample that favours compounds with a hit; in the whole collection about 0.45% have one here.
Proteasome disasm – inhibitors of ATP-driven 26S proteasome dissociation, primary screen, biochemical, bead-based flow cytometry, GFP-tagged proteasome; anti-FLAG beads, GFP-proteasome disassembly; inhibition of disassembly, % (concentration not given with the values); hit rate 0.2% among 24,000;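 active = inhibition of disassembly above about 33%, limit read from the data; inconclusive = likely self-fluorescent, control bead median signal at least 40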;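 note: plate controls were ATP control with full disassembly for no effect and ATP-gamma-S intact proteasomes for full effect; higher percent means more bead fluorescence retained so stronger block of disassembly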
QS inhibitor – S. aureus quorum sensing inhibitors, primary screen, RNAIII-GFP reporter, flow cytometry | S. aureus RN6390 RNAIII-GFP reporter, AIP-induced, flow cytometry 3 h | inhibition, % at 2 µM | hit rate 0.3% among 24,000 | AID 527, 2006;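 active = share of bacteria positive for the green fluorescent reporter and its mean brightness both inhibited by 50% or more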;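 note: 0% = AIP-stimulated control and 100% = unstimulated bacteria without AIP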
Active calls of the source: *; ! = not confirmed by another sample.

`O/N=C/c1ccc(OCC(O)COc2ccc(/C=N/O)cc2)cc1` gave Proteasome disasm 0 and QS inhibitor 0.
c1ccc(-c2nc(N3CCCCCC3)nc(-n3ccnc3)n2)cc1 was read as Proteasome disasm 0 and QS inhibitor 19.
`O=C(CN1CCN(CC(=O)Nc2ccccc2C(F)(F)F)CC1)Nc1ccccc1F` gave Proteasome disasm 0 and QS inhibitor -1.
Screening COc1ccc(CNC(=O)CS(=O)Cc2nc(-c3ccccc3C)oc2C)cc1 (stereo not drawn) returned Proteasome disasm 6 and QS inhibitor 0.
CCOc1ccc(C2CC(c3ccc(F)cc3)n3ncnc3N2)cc1 (stereo not drawn) was read as Proteasome disasm 0 and QS inhibitor 1.
Screening CC(=O)N1C(=O)C(=C2C=C(C)OC(C)=C2)c2ccccc21 returned Proteasome disasm 85* and QS inhibitor 0.
Screening Cc1ccc(-c2nc(CS(=O)CC(=O)NCCN3CCCC3)c(C)o2)cc1 (stereo not drawn) returned Proteasome disasm 0 and QS inhibitor -10.
`N#Cc1cnc(SCC(=O)c2ccccc2)nc1N` gave Proteasome disasm 15 and QS inhibitor 0.
CC1=CC(=C2C(=O)c3ccccc3C2=O)C=C(C)O1 was read as Proteasome disasm 34 and QS inhibitor 2.
CCCSc1nc(N)c(C#N)c(-c2ccc(C)cc2)c1C#N was read as Proteasome disasm 1 and QS inhibitor 0.
For COc1ccc(C2C=C(c3ccc(Br)s3)Nc3ncnn32)cc1OC (stereo not drawn) the results were Proteasome disasm 4 and QS inhibitor -4.
CC[C@H]1OC(=O)C[C@@H](O)[C@H](C)[C@@H](O[C@@H]2O[C@H](C)C[C@H](N(C)C)[C@H]2O)[C@@H](CC=O)C[C@@H](C)C(=O)C=C[C@]2(C)O[C@H]2[C@@H]1C was read as Proteasome disasm 0 and QS inhibitor 51*.
COc1cccc(CNC(=O)C2CCN(c3cnccn3)CC2)c1 was read as Proteasome disasm -1 and QS inhibitor -2.
CC1(C)S[C@@H]2[C@H](NC(=O)[C@H](N)c3ccccc3)C(=O)N2[C@H]1C(=O)O was read as Proteasome disasm 0 and QS inhibitor 50*.
Screening CCc1ccc(NC(=O)N(CCCN2CCOCC2)C(C)c2cc3cccc(OC)c3o2)cc1 (stereo not drawn) returned Proteasome disasm 0 and QS inhibitor -1.
`CCOc1ccc(C2N(c3ccc(F)cc3)C(=O)C3CCCN32)cc1OC` (stereo not drawn) gave Proteasome disasm 51* and QS inhibitor -2.
Screening CC(=O)Oc1cccc(/C=c2\sc3nc(-c4ccco4)nn3c2=O)c1 returned Proteasome disasm 2 and QS inhibitor -1.
CCNc1c2c3c(cccc3n(C)c1=O)C(=O)c1ccccc1-2 was read as Proteasome disasm 59* and QS inhibitor 11.
CCCC(=O)Nc1cc(C)c2c(=O)oc3ccccc3c2n1 was read as Proteasome disasm 5 and QS inhibitor 1.
Screening CCOC(=O)Cn1c(=O)oc2cc(S(=O)(=O)Nc3ccc(N(CC)CC)cc3C)ccc21 returned Proteasome disasm 3 and QS inhibitor 90*.
For O=C(Nc1nc2c(s1)CCc1ccccc1-2)c1cccs1 the results were Proteasome disasm 1 and QS inhibitor 79*.
For Cc1cc2c(cc(C(=O)OCC(=O)NCc3cccs3)n2C(C)C)o1 the results were Proteasome disasm 1 and QS inhibitor 3.
CCc1ccc2[nH]c(=O)c(CN(CCCN3CCOCC3)C(=O)Nc3cccc(Cl)c3)cc2c1 was read as QS inhibitor 60*.
For Cc1cccc(NC(=O)c2sc3nc(-c4ccc(F)cc4)cn3c2C)n1 the results were Proteasome disasm 75* and QS inhibitor 11.
`Cc1cccc(C2N(c3ccc(F)cc3)C(=O)C3CCCN32)c1` (stereo not drawn) gave Proteasome disasm 61* and QS inhibitor -4.
Screening O=C(Cn1ncc2c(=O)oc3ccccc3c21)NCCN1CCN(c2ccccc2F)CC1 returned Proteasome disasm 1 and QS inhibitor -2.
CCc1c(C)sc(NC(=O)c2cc(C)on2)c1C#N was read as Proteasome disasm 2 and QS inhibitor 90*.
For Cc1ccc2nc(NC(=O)C3CCN(S(=O)(=O)c4cccc5nsnc45)CC3)sc2c1 the results were Proteasome disasm 0 and QS inhibitor 2.
`c1csc(CCNc2ncnc3sc4c(c23)CCC4)c1` gave Proteasome disasm -1 and QS inhibitor 67*.
CCOc1ccc(C2CC(c3cccc(OC)c3)Nc3ncnn32)cc1 (stereo not drawn) was read as Proteasome disasm -1 and QS inhibitor -5.
Screening CC(C)OC(=O)c1nnn(-c2nonc2N)c1CSc1ccccn1 returned Proteasome disasm -1 and QS inhibitor -2.
For N#Cc1c(NC(=O)COC(=O)C2CC3C=CC2C3)oc(-c2ccccc2)c1-c1ccccc1 (stereo not drawn) the results were Proteasome disasm -3 and QS inhibitor 91*.
Screening Cc1nc2ccccn2c1/C(O)=C1\C(=O)C(=O)N(CCCN(C)C)C1c1ccc(Cl)cc1 (stereo not drawn) returned Proteasome disasm 0 and QS inhibitor -2.
Screening CCCOc1ccc(/C=c2\sc3nc(-c4ccco4)nn3c2=O)cc1OCC returned Proteasome disasm 125* and QS inhibitor -4.
CCc1ccc(Nc2cc(=O)n(C3CCCCC3)c(=O)[nH]2)cc1 was read as Proteasome disasm 18 and QS inhibitor 9.
Screening COc1ccc(N2CCN(c3nc4c(c(=O)[nH]c(=O)n4C)n3CCCc3ccccc3)CC2)cc1 returned Proteasome disasm 1 and QS inhibitor -1.
O=C(CCN1C(=O)C2C3C=CC(C3)C2C1=O)NC1CCCc2ccccc21 (stereo not drawn) was read as Proteasome disasm 0 and QS inhibitor -4.
For O=C(CCN1CCN(CCC(=O)c2ccccc2)CC1)c1ccccc1 the results were Proteasome disasm 3 and QS inhibitor -3.
CCOc1ccc2nc(Nc3nc4c(c(=O)[nH]3)CCC4)nc(C)c2c1 was read as Proteasome disasm -1 and QS inhibitor 0.
CCN(CC)c1ccc(-c2c(C#N)c(N)nc(OC)c2C#N)cc1 was read as Proteasome disasm 57* and QS inhibitor 14.
`O=C(NCC(c1cccnc1)N1CCOCC1)c1cccc(Cl)c1` (stereo not drawn) gave Proteasome disasm -3 and QS inhibitor -2.
`O=C(O)CC(CNS(=O)(=O)c1ccccc1)c1ccccc1` (stereo not drawn) gave Proteasome disasm -1 and QS inhibitor -3.
`c1ccc(-c2nnc(OCCN3CCOCC3)c3ccccc23)cc1` gave Proteasome disasm -2 and QS inhibitor -1.
For CCc1ccc(NC(=O)c2cc(C)on2)cc1 the results were Proteasome disasm 2 and QS inhibitor -4.
`CCC(=O)O[C@@H]1CC(=O)O[C@H](C)CC=CC=C[C@@H](O)[C@H](C)C[C@H](CC=O)[C@H](O[C@H]2O[C@H](C)[C@@H](O[C@H]3C[C@@](C)(O)[C@@H](OC(=O)CC)[C@H](C)O3)[C@H](N(C)C)[C@H]2O)[C@H]1OC` gave Proteasome disasm 0 and QS inhibitor 51*.
For COC(=O)c1ccc2c(=O)n(Cc3ccc4c(c3)OCO4)c(SCC(=O)N3CCCC3)nc2c1 the results were Proteasome disasm 2 and QS inhibitor 7.
`CC(C)OP(=O)(c1ccc(N(C)C)cc1)C(O)c1ccccc1F` (stereo not drawn) gave Proteasome disasm 1 and QS inhibitor -2.

Source: PubChem
